Consider 14 compounds from PubChem BioAssay (EPA / NIEHS).

The source made the active and inactive calls. How the source made its calls: active means hit-call score of the fitted dose curve at least 0.9, where 1 is the maximum; inactive means score below 0.9.

A short description of this assay: ATG_Sox_CIS: Attagene CIS-FACTORIAL HepG2 Assay for human SRY-box transcription factor (SOX) (AID 2282960). To be noted: HepG2 Attagene cis-factorial SOX reporter, mRNA; actives raise or lower the signal. Summed up: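 Measures mRNA induction of a SOX1-associated reporter in HepG2 after 24 h dosing. Fluorescently labelled RT-PCR fragments are separated by capillary electrophoresis, and gain or loss relative to DMSO control is fitted.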
`Cc1c(COC(=O)[C@@H]2[C@H](/C=C(\Cl)C(F)(F)F)C2(C)C)cccc1-c1ccccc1`: the outcome was inactive. For `Clc1cccc(C(Cl)(Cl)Cl)n1`, the compound was called inactive. Consider `N#Cc1c[nH]cc1-c1cccc2c1OC(F)(F)O2`, for which the AC50 – broadly, the midpoint of the concentration-response curve, whichever way the signal moves – is 3.85 µM (active). For `CCNP(=S)(OC)O/C(C)=C/C(=O)OC(C)C` (centres undefined), the compound was called inactive. With `CCCN(CC)CC1COC2(CCC(C(C)(C)C)CC2)O1` (centres undefined), the AC50 is 35.5 µM (active). With `CC(C)Nc1nc(Cl)nc(NC(C)C)n1`, the call was inactive.

With `Cc1ccc(N=CN(C)C=Nc2ccc(C)cc2C)c(C)c1`, the call was inactive. `COCC(C)N(C(=O)CCl)c1c(C)csc1C` (centres undefined): the call was inactive. Same read-out and setting: the same measure for `CN/C(=N\[N+](=O)[O-])NCc1cnc(Cl)s1`: “inactive”; for `O=P(O)(O)CCCl`: “inactive”. Regarding `CCOC(=O)C(C)OC(=O)c1cc(Oc2ccc(C(F)(F)F)cc2Cl)ccc1[N+](=O)[O-]` (centres undefined), the result was inactive. Same read-out and setting: the same measure for `CCOP(=S)(OCC)Oc1nc(Cl)n(C(C)C)n1`: “inactive”; for `Nc1c(Cl)c(F)nc(OCC(=O)O)c1Cl`: “inactive”. As for `N#CN=C1SCCN1Cc1ccc(Cl)nc1`, the result was inactive.
